Measurements as given in PubChem BioAssay (NCATS).
Records with an inconclusive call do not appear. Calls of active or inactive are those of the source. Unless noted, calls come from the whole dose curve; as a rule, active = well fitted curve in the direction sought with a large enough effect; inconclusive = small, poorly fitted or top-dose-only effect, or another doubt; inactive = no such curve, though single readings can be large; an effect the other way counts as inactive or inconclusive.

Tests used:
[1] = biological target: DNA repair nuclease/redox regulator APEX1 (Homo sapiens) (UniProt P27695); experiment: qHTS Validation Assay for Inhibitors of the Human Apurinic/apyrimidinic Endonuclease 1 (APE1) (AID 1705;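 note: TAMRA fluorescence gain over two minutes as APE1 cuts a quenched THF abasic duplex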)
How it was run: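 Human APE1 was preincubated with compound for 15 min at room temperature, then 50 nM (final) THF-abasic double-stranded DNA substrate bearing 5'-TAMRA and 3'-BHQ-2 was added. Incision-driven fluorescence rise (ex 525/em 598 nm) was read kinetically.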

[2] = Counterscreen for APE1 Inhibitors: Fluorescent Dye Displacement Validation Assay (AID 1707)
How it was run: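 Thiazole Orange (250 nM) bound to 50 nM TAMRA-labelled dsDNA with tetrahydrofuran abasic site; displacement by DNA-binding compounds lowers fluorescence. Buffer 50 mM Tris-HCl pH 7.5, 50 mM NaCl, 2 mM MgCl2, 0.01% Tween-20; endpoint read at 480/540 nm.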

[3] = biological target: Endonuclease 4 (Escherichia coli (strain K12)) (UniProt P0A6C1); experiment: Counterscreen for APE1 Inhibitors: qHTS Validation Assay for Inhibitors of Endonuclease IV (AID 1708)
How it was run: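 Enzymatic AP-site incision assay using a double-stranded THF substrate labelled with TAMRA and BHQ-2; released fluorescence signals activity. Enzyme 2 nM, substrate 50 nM, 15 min compound preincubation.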

[4] = qHTS for differential inhibitors of proliferation of Plasmodium falciparum line 7G8 (AID 1815);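 note: parasite growth measured after three days of incubation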; note: potency is the fitted concentration of half-maximal effect
[5] = qHTS for differential inhibitors of proliferation of Plasmodium falciparum line GB4 (AID 1816); settings: Potency: Plasmodium falciparum GB4 proliferation inhibition;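 note: parasite growth measured after 72 h incubation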; note: potency is the fitted concentration of half-maximal effect
[6] = qHTS for differential inhibitors of proliferation of Plasmodium falciparum line 3D7 (AID 1876); note: potency is the fitted concentration of half-maximal effect
[7] = qHTS for differential inhibitors of proliferation of Plasmodium falciparum line D10 (AID 1877);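 note: parasites grown with compound for 72 h before DNA staining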; note: potency is the fitted concentration of half-maximal effect
[8] = qHTS for differential inhibitors of proliferation of Plasmodium falciparum line Dd2 (AID 1882); settings: Potency: Plasmodium falciparum Dd2 proliferation inhibition; note: nearly all actives have a fitted effect of over 65% in size; note: potency is the fitted concentration of half-maximal effect
How it was run: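 SYBR Green I DNA fluorescence read-out, ex 485/em 535 nm. Signals were normalized to 0.29 uM artemisinin and DMSO wells, then corrected using vehicle-only plates flanking each stack. Parasite growth ran 72 h in erythrocytes before lysis.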

[9] = qHTS for differential inhibitors of proliferation of Plasmodium falciparum line W2 (AID 1883); settings: Potency: Plasmodium falciparum W2 proliferation inhibition;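 note: parasites grown with compound for 72 h before lysis and staining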; note: potency is the fitted concentration of half-maximal effect
[10] = qHTS for differential inhibitors of proliferation of Plasmodium falciparum line HB3 (AID 1886); settings: Potency: Plasmodium falciparum HB3 proliferation inhibition;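 note: parasites grown with compound for 72 h before SYBR Green readout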; note: potency is the fitted concentration of half-maximal effect
[11] = biological target: ATP-dependent DNA helicase Q1 (Homo sapiens) (UniProt P46063); experiment: qHTS Validation Assay for Inhibitors of RecQ-Like Dna Helicase 1 (RECQ1) (AID 2353)
How it was run: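 50 nM RECQ1T1 preincubated 15 min with compound in Tris pH 8.0 buffer with MgCl2, DTT, Tween-20 and 2.5 ug/ml poly(dI-dC); started with 200 nM TAMRA/BHQ-2 forked duplex and 2 mM ATP. Unwinding read as fluorescence (525/598 nm), two reads 2 h apart.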

[12] = High Content Imaging Cell-Based qHTS for Inhibitors of the mTORC1 Signaling Pathway in MEF (Tsc2-/-, p53-/-) Cells (AID 2666); settings: at 38.3 µM (top of the series);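 note: percent of cells scored positive for phospho-rpS6 Ser235/236 immunostaining by imaging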
How it was run: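 Cells were plated, dosed with compound after 24 hrs, and incubated another 24 hrs at 37 degree Celsius. Fixed cells were immunostained for phospho-rpS6 Ser235/236 and counterstained, and the normalized signal was scored as % active cells against rapamycin and DMSO controls.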

[13] = Cytometry Cell-Based qHTS for Inhibitors of the mTORC1 Signaling Pathway in MEF cells (AID 2668);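 note: Tsc2-/- p53-/- mouse embryonic fibroblasts stably re-expressing wild-type Tsc2; percent cells positive for phospho-rpS6 Ser235/236 relative to propidium iodide stain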
How it was run: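 WT MEFs (Tsc2-/-, p53-/- stably re-expressing WT Tsc2) in DMEM + 10% FBS received compounds 24 hrs after plating, for 24 hrs at 37 degree Celsius. Fixed cells stained with Alexa-488 anti-phospho-rpS6 Ser235/236 and propidium iodide; laser-scanning cytometry read-out.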

[14] = Validation screen for small molecules that induce DNA re-replication in MCF 10A normal breast cells (AID 463097); note: nearly all actives have a fitted effect of over 60% in size; note: potency is the fitted concentration of half-maximal effect
How it was run: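 Readout: Hoechst nuclear fluorescence intensity, 405 ex / 500-530 em, by scanning plate imager; re-replication scored as increase in nuclei with elevated DNA content. Cells exposed to compound 48 hr, 37 C, 5% CO2 beforehand.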

[15] = biological target: Ubiquitin carboxyl-terminal hydrolase 2 (Homo sapiens) (UniProt O75604); experiment: qHTS Validation Assay for Inhibitors of Ubiquitin-specific Protease USP2a Using CHOP2 as the Reporter (AID 463106)
How it was run: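 10nM USP2 core + cpd, 30min RT; add 25nM Ub-CHOP2/25nM substrate; 60min RT; FI 485/531nm. Buffer Tris pH 8.0, CaCl2, BME, CHAPS. Norm. to NEM = 100% inhibition; time-zero read flags fluorescent artifacts.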

[16] = biological target: RecQ-like DNA helicase BLM (Homo sapiens) (UniProt P54132); experiment: qHTS Validation Assay for Inhibitors of Bloom's syndrome helicase (BLM) (AID 2364); note: potency is the fitted concentration of half-maximal effect
How it was run: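 Forked 20-bp duplex substrate (200 nM, TAMRA/BHQ-2) plus 2 mM ATP added after 15 min compound preincubation with 50 nM enzyme, pH 8.0, poly(dI-dC) 2.5 ug/ml. Strand separation followed by fluorescence (525/598 nm) over 2 h, normalized to enzyme-free and DMSO controls.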

[17] = Cytometric Cell-Based qHTS for Inhibitors of the mTORC1 Signaling Pathway in MEF (Tsc2-/-, p53-/-) Cells (AID 2660);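 note: percent of cells above a phospho-rpS6 to PI ratio cutoff in each well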
How it was run: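 Tsc2-/-, p53-/- MEFs (empty vector) exposed to compound 24 h at 37 C, fixed, stained with Alexa-488 anti-phospho-rpS6 Ser235/236 and propidium iodide. Acumen laser scanning; phospho-S6/PI ratio thresholded against 7.5 nM rapamycin, reported as % positive cells.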

[18] = qHTS Assay for Identification of Small Molecule Inducers of Hypoxia Response (AID 2120; active = well fitted curve in the direction sought with a large enough effect in the signal ratio, with a control signal flat, not every such curve was filed as active; the % refers to the signal ratio)
How it was run: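 HRE-beta-lactamase reporter in CellSensor HRE-bla ME-180 cells, 2500 cells/well in Opti-MEM with 0.5% dialyzed FBS; compounds tested as titration series, 17 h at 37 degrees C. CCF4 substrate 2.5 h at room temperature; AC50 from 460/530 nm ratio.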

[19] = High Content Imaging Cell-Based qHTS for Inhibitors of the mTORC1 Signaling Pathway in MEF Cells (AID 2667);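 note: Tsc2-/- p53-/- MEFs stably re-expressing wild-type Tsc2 exposed 24 h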
How it was run: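 Immunofluorescence for rpS6 phosphorylation in MEFs of Tsc2-/-, p53-/- background rescued with WT Tsc2. Compound exposure lasted 24 hrs. Inhibition was scored against rapamycin-treated control wells.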

[20] = qHTS Assay for Modulators of Human Peripheral Myelin Protein 22 (PMP22) Expression/Activity (AID 1967; active = well fitted curve in the direction sought with a large enough effect in the signal ratio; the % refers to the signal ratio)
How it was run: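 MSC80 mouse Schwann cells stably carrying Pmp22 promoter–green click beetle luciferase plus EF-alpha–red luciferase control were dosed for 24h at 37 °C. Dual-colour luminescence was filter-overlap corrected; %Activity came from green/red ratio versus untreated cells.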

Measured: Potency

ATP-dependent DNA helicase Q1 (Homo sapiens), sequence (P46063 whole entry, looked up): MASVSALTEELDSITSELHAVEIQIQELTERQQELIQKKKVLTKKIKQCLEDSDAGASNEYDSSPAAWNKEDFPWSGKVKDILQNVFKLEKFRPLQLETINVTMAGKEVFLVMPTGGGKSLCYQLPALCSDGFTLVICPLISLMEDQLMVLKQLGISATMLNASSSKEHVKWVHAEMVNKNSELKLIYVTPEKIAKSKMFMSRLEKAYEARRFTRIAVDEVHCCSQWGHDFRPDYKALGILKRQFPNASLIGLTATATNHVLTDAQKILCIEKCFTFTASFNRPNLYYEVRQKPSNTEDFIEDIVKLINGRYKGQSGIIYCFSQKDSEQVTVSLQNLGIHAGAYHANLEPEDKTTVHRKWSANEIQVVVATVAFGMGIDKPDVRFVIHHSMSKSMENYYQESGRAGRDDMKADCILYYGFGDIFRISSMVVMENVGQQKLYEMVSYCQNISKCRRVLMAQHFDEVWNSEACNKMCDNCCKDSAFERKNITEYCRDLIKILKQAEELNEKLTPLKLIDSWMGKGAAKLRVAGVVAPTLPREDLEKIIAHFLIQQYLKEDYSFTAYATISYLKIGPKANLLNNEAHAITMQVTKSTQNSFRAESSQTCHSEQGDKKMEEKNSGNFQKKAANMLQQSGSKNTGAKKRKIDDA
RecQ-like DNA helicase BLM (Homo sapiens), sequence (P54132 whole entry, looked up): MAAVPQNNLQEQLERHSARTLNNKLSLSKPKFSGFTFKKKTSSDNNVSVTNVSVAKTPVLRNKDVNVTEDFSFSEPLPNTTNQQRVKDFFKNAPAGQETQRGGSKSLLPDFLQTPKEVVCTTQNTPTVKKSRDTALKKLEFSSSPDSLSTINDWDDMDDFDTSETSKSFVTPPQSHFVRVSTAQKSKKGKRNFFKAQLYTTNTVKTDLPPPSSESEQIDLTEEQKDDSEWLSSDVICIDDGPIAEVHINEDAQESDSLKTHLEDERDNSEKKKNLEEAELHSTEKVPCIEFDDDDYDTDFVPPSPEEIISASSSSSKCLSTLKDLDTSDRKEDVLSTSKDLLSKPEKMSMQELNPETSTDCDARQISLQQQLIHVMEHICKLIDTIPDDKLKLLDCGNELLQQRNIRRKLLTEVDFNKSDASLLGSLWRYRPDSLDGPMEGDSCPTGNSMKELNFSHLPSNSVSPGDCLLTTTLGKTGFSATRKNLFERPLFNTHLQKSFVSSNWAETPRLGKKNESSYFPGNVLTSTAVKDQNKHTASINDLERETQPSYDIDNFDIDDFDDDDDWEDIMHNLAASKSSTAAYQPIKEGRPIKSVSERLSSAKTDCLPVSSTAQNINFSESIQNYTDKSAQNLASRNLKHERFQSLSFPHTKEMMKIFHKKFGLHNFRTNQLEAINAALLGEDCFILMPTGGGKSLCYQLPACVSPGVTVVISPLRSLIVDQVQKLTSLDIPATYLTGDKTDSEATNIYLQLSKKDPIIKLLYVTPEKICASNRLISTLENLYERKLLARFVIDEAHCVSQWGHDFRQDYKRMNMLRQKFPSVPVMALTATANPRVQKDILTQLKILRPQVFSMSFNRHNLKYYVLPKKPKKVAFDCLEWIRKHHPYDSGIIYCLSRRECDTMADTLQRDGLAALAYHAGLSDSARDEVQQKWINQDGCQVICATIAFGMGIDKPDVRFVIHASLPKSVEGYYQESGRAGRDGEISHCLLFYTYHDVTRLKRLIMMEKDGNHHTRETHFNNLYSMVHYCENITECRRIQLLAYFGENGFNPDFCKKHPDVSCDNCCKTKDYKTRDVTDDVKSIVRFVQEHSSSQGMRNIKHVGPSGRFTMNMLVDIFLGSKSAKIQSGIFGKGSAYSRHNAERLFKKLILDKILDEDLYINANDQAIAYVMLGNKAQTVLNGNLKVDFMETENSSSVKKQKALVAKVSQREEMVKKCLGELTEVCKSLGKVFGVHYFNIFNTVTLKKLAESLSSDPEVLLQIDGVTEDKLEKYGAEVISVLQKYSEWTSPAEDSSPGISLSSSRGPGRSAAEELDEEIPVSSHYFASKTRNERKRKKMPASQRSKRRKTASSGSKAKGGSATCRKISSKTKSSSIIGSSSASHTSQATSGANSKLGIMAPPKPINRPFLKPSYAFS
DNA repair nuclease/redox regulator APEX1 (Homo sapiens), sequence (P27695 whole entry, looked up): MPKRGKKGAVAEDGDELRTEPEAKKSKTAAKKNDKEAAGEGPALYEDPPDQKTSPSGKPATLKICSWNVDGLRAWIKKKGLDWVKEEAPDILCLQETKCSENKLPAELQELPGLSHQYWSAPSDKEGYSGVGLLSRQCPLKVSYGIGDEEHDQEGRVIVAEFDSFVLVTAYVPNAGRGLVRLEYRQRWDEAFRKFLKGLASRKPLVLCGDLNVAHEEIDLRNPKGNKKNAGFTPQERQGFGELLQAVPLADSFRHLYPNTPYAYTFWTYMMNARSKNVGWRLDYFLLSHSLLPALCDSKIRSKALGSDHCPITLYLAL
Ubiquitin carboxyl-terminal hydrolase 2 (Homo sapiens), sequence (O75604 whole entry, looked up): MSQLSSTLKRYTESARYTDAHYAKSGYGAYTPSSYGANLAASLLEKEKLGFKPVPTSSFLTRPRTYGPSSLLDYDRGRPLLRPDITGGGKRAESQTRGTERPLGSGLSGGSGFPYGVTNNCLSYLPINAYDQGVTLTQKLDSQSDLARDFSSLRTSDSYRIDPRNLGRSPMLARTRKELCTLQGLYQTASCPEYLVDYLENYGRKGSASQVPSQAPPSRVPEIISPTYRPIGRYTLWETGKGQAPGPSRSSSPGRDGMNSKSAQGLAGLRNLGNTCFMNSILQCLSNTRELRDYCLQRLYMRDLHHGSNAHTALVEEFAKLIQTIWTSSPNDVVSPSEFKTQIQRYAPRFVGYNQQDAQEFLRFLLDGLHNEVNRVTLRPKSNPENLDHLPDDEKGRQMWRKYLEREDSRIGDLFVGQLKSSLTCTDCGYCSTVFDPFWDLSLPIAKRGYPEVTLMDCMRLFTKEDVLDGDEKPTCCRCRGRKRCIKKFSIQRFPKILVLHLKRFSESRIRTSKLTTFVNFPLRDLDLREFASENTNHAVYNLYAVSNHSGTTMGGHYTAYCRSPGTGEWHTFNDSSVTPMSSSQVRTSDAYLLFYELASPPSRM

NCCCC(N)(C(=O)O)C(F)F (stereo not given)
inactive: [1] | [2] | [3] | [4] | [5] | [6] | [7] | [8] | [9] | [10] | [11] | [12] | [13] | [14] | [15]

CCOC(=O)C1=C[C@]2(CC)CCCN3CCc4c(n1c1ccccc41)[C@@H]32
active: [4] 7.08 µM | [5] 7.94 µM | [9] 14.1 µM | [10] 12.6 µM
inactive: [1] | [2] | [3] | [11] | [12] | [13] | [14]

CC(C[N+](C)(C)C)OC(N)=O (stereo not given)
inactive: [1] | [2] | [3] | [4] | [5] | [6] | [7] | [8] | [10] | [11] | [16] | [17] | [12] | [13] | [14]

Cc1[nH]c(=O)c(C#N)cc1-c1ccc2nccn2c1
inactive: [1] | [2] | [3] | [4] | [5] | [6] | [8] | [10] | [11] | [12] | [13] | [14]

NC[C@H](O)c1ccc(O)c(O)c1
inactive: [1] | [2] | [3] | [5] | [6] | [7] | [8] | [10] | [11] | [17] | [12] | [13] | [14]

CC(C)C[C@H](NC(=O)[C@@H](O)[C@H](N)Cc1ccccc1)C(=O)O
active: [4] 2.51 µM | [5] 2.51 µM | [6] 0.631 µM | [7] 2.82 µM | [8] 2.24 µM | [9] 1 µM | [10] 3.55 µM
inactive: [2] | [3] | [11] | [16] | [12] | [13] | [14]

Nc1ncnc2nc(-c3ccc(N4CCOCC4)nc3)cc(-c3cccc(Br)c3)c12
inactive: [17] | [12] | [13]

CCn1cc(C(=O)O)c(=O)c2cc(F)c(N3CCNC(C)C3)c(F)c21 (stereo not given)
active: [6] 11.2 µM | [9] 10 µM
inactive: [1] | [2] | [11] | [16] | [17] | [12] | [13] | [14] | [15]

O=c1n(CCCN2CCN(c3cccc(Cl)c3)CC2)nc2ccccn12
inactive: [1] | [2] | [3] | [6] | [7] | [8] | [10] | [11] | [16] | [12] | [13] | [14]

CCCC(CCC)C(=O)O
inactive: [1] | [2] | [3] | [18] | [11] | [12] | [13] | [14]

C[C@]12CCC(=O)C=C1CC[C@@H]1[C@@H]2[C@@H](O)C[C@@]2(C)[C@H]1CC[C@]2(O)C(=O)CO
inactive: [12] | [19] | [13]

O=C(Nc1nc2ccccc2n1CCN1CCOCC1)c1cccc([N+](=O)[O-])c1
inactive: [17] | [12] | [15]

OC(CCN1CCCCC1)(c1ccccc1)C1CC2C=CC1C2 (stereo not given)
inactive: [17] | [12] | [13]

CC(C)(C)NCC(O)c1ccc(O)c(CO)c1 (stereo not given)
inactive: [1] | [2] | [3] | [11] | [16] | [12] | [13] | [14]

O=NN(CCCl)C(=O)NCCCl
inactive: [1] | [2] | [4] | [5] | [6] | [8] | [9] | [10] | [11] | [12] | [19] | [13] | [14]

CCN(CC)CCCC(C)Nc1ccnc2cc(Cl)ccc12 (stereo not given)
inactive: [1] | [2] | [20] | [11] | [16] | [12] | [13] | [14]
active: [4] 2.51 µM | [5] 1.78 µM | [6] 0.112 µM | [7] 0.316 µM | [8] 10 µM | [9] 2.24 µM | [10] 0.282 µM

Cc1ccc(N(CC2=NCCN2)c2cccc(O)c2)cc1
inactive: [1] | [2] | [3] | [7] | [8] | [11] | [12] | [13] | [14]
active: [9] 11.2 µM

NCCc1ccc(O)c(O)c1
inactive: [1] | [2] | [3] | [8] | [11] | [12] | [14]
active: [9] 10 µM

CC(C)NCC(O)COc1ccc(COCCOC(C)C)cc1 (stereo not given)
inactive: [2] | [3] | [6] | [7] | [8] | [10] | [11] | [16] | [12] | [13] | [14]

NC(N)=NC(=O)c1nc(Cl)c(N)nc1N
inactive: [1] | [3] | [11] | [12] | [19] | [13] | [14]

CN1CCN(CCCN2c3ccccc3Sc3ccc(C(F)(F)F)cc32)CC1
active: [4] 3.98 µM | [5] 4.47 µM | [6] 7.08 µM | [7] 11.2 µM | [8] 12.6 µM | [9] 4.47 µM | [10] 7.94 µM
inactive: [1] | [2] | [11] | [16] | [15]

Cc1cn[nH]c1
inactive: [2] | [3] | [4] | [5] | [6] | [7] | [8] | [9] | [10] | [11] | [16] | [12] | [13] | [14]

O=C1CCc2cc(OCCCCc3nnnn3C3CCCCC3)ccc2N1
inactive: [1] | [2] | [8] | [11] | [12] | [13] | [14]
active: [4] 14.1 µM

Cn1cnc([N+](=O)[O-])c1Sc1ncnc2nc[nH]c12
active: [6] 12.6 µM | [9] 12.6 µM
inactive: [1] | [2] | [3] | [11] | [12] | [13]

O=C(O)COCCN1CCN(C(c2ccccc2)c2ccc(Cl)cc2)CC1 (stereo not given)
inactive: [13]

CCC(C)N(C)C(=O)c1cc2ccccc2c(-c2ccccc2Cl)n1 (stereo not given)
active: [4] 7.94 µM | [5] 12.6 µM | [7] 11.2 µM | [9] 7.94 µM | [10] 12.6 µM
inactive: [1] | [2] | [8] | [11] | [12] | [13] | [14] | [15]

Cc1cnc(NC(=O)C2=C(O)c3ccccc3S(=O)(=O)N2C)s1
inactive: [1] | [2] | [3] | [6] | [7] | [8] | [10] | [11] | [16] | [12] | [13] | [14]
active: [9] 8.91 µM

Cc1cccc(-c2[nH]c(C(C)(C)C)nc2-c2ccc3nccnc3c2)n1
inactive: [12]

CC(C)(Sc1ccc(CCN(CCCCC2CCCCC2)C(=O)NC2CCCCC2)cc1)C(=O)O
active: [16] 28.2 µM | [14] 12.6 µM
inactive: [1] | [2] | [6] | [7] | [8] | [10] | [17] | [12] | [13]

NNCCc1ccccc1
inactive: [1] | [2] | [3] | [7] | [8] | [11] | [12] | [13] | [14]
